These compounds were tested against AMP-activated protein kinase, AMPK (Homo sapiens) (UniProt P54646+O43741+P54619+Q9UGJ0+Q9Y478+Q13131+Q9UGI9) (assay: AMP-dependent Kinase enzyme assay. An in vitro enzyme assay that detects ADP turnover that is directly proportional to AMPK activity. This uses naive AMPK that is activated during the assay with MK-8722). Settings: 30 µM.
Assay type: functional
Parameters: scale not given: direction of the effect not stated beside the values

| Structure (SMILES) | Percent Effect [%] |
| --- | --- |
| CCN(Cc1cccc2c1OCCO2)C(=O)NC(C)(C)C | -7.11 |
| CCc1c(C)nn2c(O)cc(C3CCN(C(=O)c4ccn(C)n4)C3)nc12 (stereo not given) | -4.46 |
| COCC(C)(O)CNC(=O)c1cc(-c2ccc(F)cc2)nn1C (stereo not given) | 2.75 |
| OC(CNCCc1nnc2ccccn12)c1ccc2c(c1)OCO2 (stereo not given) | 17.2 |
| Cc1nn(CCC(=O)NC2CCCOC2)c(C)c1C (stereo not given) | 12.2 |
| N#CCc1ccc(NC(=O)N[C@H](CO)Cc2ccc(O)cc2)cc1 | 9.92 |
| COCCN(CC(F)F)c1cc(COC)nc2ncnn12 | 0.272 |
| O=C(CCn1ccnc1)N1CC[C@H](Oc2cccc(F)c2)[C@@H](O)CC1 | -2.81 |
| CC(C)c1cc(C(=O)NCCc2nc(-c3ccncc3)n[nH]2)[nH]n1 | 39.1 |
| Cc1noc(CN(C)c2nc(-c3ccco3)nc3c2CCN(C)CC3)n1 | 3.37 |
| CCCn1ccnc1-c1cccc(NC2CCOC2)c1 (stereo not given) | 1.21 |
| COCC(NC(=O)c1cn2ccsc2n1)c1ccnn1C (stereo not given) | -19.1 |
| COCCN(C)Cc1cc(Cl)ccc1OCC(O)CN1CCCCCC1 (stereo not given) | -8.12 |
| Cn1cc(S(=O)(=O)N(Cc2ccc(F)cc2F)C2CC2)cc1C(N)=O | 3.23 |
| Cc1nc2sccn2c1CN(CCCN(C)C)Cc1ccccn1 | 3.1 |
| N#Cc1cccc(N2CCC(CO)(CCCc3ccccc3)CC2)n1 | 6.03 |
| Cc1ccc2nc(CN3CCCCC3CCn3cccn3)cn2c1 (stereo not given) | 4.05 |
| CC1(C)COCCN1C(=O)Cc1cc(Cl)c2c(c1)OCCO2 | 10.7 |
| CCc1nc(N)nc(NCCC(=O)NC2CCCCC2)c1C | 0.541 |
| CCc1ccccc1OCCN(C)C(=O)CCN1CCCCO1 | 0.981 |
